Data published in PubChem BioAssay AID1159580 (chemical genetic matrix, 2015).
In all, about 5,500 compounds went through this assay and about 2,000 (36%) were called active. Roughly 18% stayed inconclusive and do not appear here. Rule as the data show it: active = normalized growth mostly below about 0.91 (no sharp cut-off); inconclusive = no clear call, values can overlap the other calls; inactive = mostly above about 0.92. The list shows a part of the results.

Experiment: chemical genetic growth profiling, strain panel (AID 1159580);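 also: tested at 20 µM; growth read once vehicle control cultures reached saturation at 30 °C; 1 = growth at the plate median or of vehicle wells; lower values mean less growth of the strain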
Details: S. cerevisiae deletion strains, growth OD
[1] = locus YHR030C, strain SLT2, active compounds read low
[2] = locus YJL095W, strain BCK1, active compounds read low

Measured: normalized growth

COc1ccc2c(=O)c(-c3ccc(O)cc3)coc2c1
inactive: [1] 0.966 | locus YHR079C, strain IRE1, active compounds read low 0.939 | [2] 0.962 | locus YJR066W, strain TOR1, active compounds read low 0.918 | locus YLR113W, strain HOG1, active compounds read low 0.955 | locus YNL183C, strain NPR1, active compounds read low 0.918 | locus YOR231W, strain MKK1, active compounds read low 0.942 | locus YPL256C, strain CLN2, active compounds read low 0.925

COc1ccc(-c2coc3cc(O)ccc3c2=O)c(OC)c1O
inactive: locus YAL013W, strain DEP1, active compounds read low 0.991 | locus YAL021C, strain ccr4, active compounds read low 0.979 | locus YAL026C, strain drs2, active compounds read low 0.979 | locus YAL030W, strain snc1, active compounds read low 0.947 | locus YBL061C, strain skt5, active compounds read low 0.973 | locus YBR009C, strain hhf1, active compounds read low 0.966 | locus YBR021W, strain FUR4, active compounds read low 1.12 | locus YBR023C, strain chs3, active compounds read low 0.98 | locus YBR171W, strain sec66, active compounds read low 0.983 | locus YBR229C, strain ROT2, active compounds read low 0.949 | locus YBR231C, strain swc5, active compounds read low 0.989 | locus YBR279W, strain paf1, active compounds read low 0.983 | locus YCL011C, strain gbp2, active compounds read low 0.977 | locus YCL016C, strain dcc1, active compounds read low 0.978 | locus YCL029C, strain bik1, active compounds read low 0.972 | locus YCL061C, strain MRC1, active compounds read low 0.991 | locus YCL069W, strain vba3, active compounds read low 0.981 | locus YCR088W, strain abp1, active compounds read low 0.983 | locus YDL005C, strain med2, active compounds read low 0.977 | locus YDL035C, strain GPR1, active compounds read low 1 | locus YDL040C, strain nat1, active compounds read low 0.987 | locus YDL074C, strain BRE1, active compounds read low 1.03 | locus YDL101C, strain DUN1, active compounds read low 0.97 | locus YDL185W, strain tfp1, active compounds read low 0.968 | locus YDL192W, strain arf1, active compounds read low 0.984 | locus YDR001C, strain nth1, active compounds read low 0.983 | locus YDR069C, strain doa4, active compounds read low 0.947 | locus YDR101C, strain arx1, active compounds read low 0.975 | locus YDR137W, strain rgp1, active compounds read low 0.986 | locus YDR159W, strain sac3, active compounds read low 0.953 | locus YDR162C, strain NBP2, active compounds read low 0.966 | locus YDR195W, strain ref2 0.94 | locus YDR297W, strain sur2, active compounds read low 0.979 | locus YDR318W, strain mcm21, active compounds read low 0.99 | locus YDR334W, strain swr1, active compounds read low 0.967 | locus YDR335W, strain msn5, active compounds read low 0.991 | locus YDR388W, active compounds read low 0.988 | locus YDR392W, strain spt3, active compounds read low 0.945 | locus YDR502C, strain sam2, active compounds read low 0.977 | locus YEL003W, strain gim4, active compounds read low 0.976 | locus YEL037C, strain rad23, active compounds read low 0.967 | locus YEL061C, strain CIN8 (second series), active compounds read low 0.967 | locus YEL061C, strain CIN8, active compounds read low 0.985 | locus YER015W, strain faa2, active compounds read low 0.983 | locus YER016W, strain bim1, active compounds read low 0.986 | locus YER110C, active compounds read low 0.962 | locus YER111C, strain swi4, active compounds read low 0.971 | locus YER155C, strain BEM2 (second series), active compounds read low 0.985 | locus YER155C, strain BEM2, active compounds read low 1 | locus YER167W, strain BCK2, active compounds read low 0.983 | locus YFR010W, strain ubp6, active compounds read low 0.968 | locus YGL078C, strain dbp3, active compounds read low 0.986 | locus YGL086W, strain mad1, active compounds read low 0.971 | locus YGL167C, strain pmr1, active compounds read low 0.959 | locus YGL173C, strain kem1, active compounds read low 0.974 | locus YGL227W, strain vid30, active compounds read low 0.957 | locus YGL240W, strain doc1, active compounds read low 0.977 | locus YGL248W, strain PDE1, active compounds read low 0.982 | locus YGL253W, strain hxk2, active compounds read low 0.989 | locus YGR135W, strain pre9, active compounds read low 1.01 | locus YGR252W, strain gcn5, active compounds read low 1.12 | locus YHR013C, strain ard1, active compounds read low 0.933 | locus YHR027C, strain rpn1, active compounds read low 0.989 | [1] 0.99 | locus YHR079C, strain IRE1 (second series), active compounds read low 0.974 | locus YHR094C, strain hxt1, active compounds read low 0.988 | locus YHR129C, strain ARP1, active compounds read low 0.993 | locus YHR142W, strain chs7, active compounds read low 1 | locus YHR200W, strain rpn10, active compounds read low 0.991 | locus YIL066C, strain RNR3, active compounds read low 0.981 | locus YIL073C, strain SPO22, active compounds read low 0.98 | locus YIL125W, strain kgd1, active compounds read low 0.99 | locus YIR030C, strain dcg1, active compounds read low 0.985 | locus YJL092W, strain hpr5, active compounds read low 0.986 | locus YJL095W, strain BCK1 (second series), active compounds read low 0.986 | [2] 0.978 | locus YJL115W, strain asf1, active compounds read low 0.996 | locus YJL129C, strain trk1, active compounds read low 0.966 | locus YJL134W, strain LCB3, active compounds read low 0.983 | locus YJL154C, strain vps35, active compounds read low 0.977 | locus YJL164C, strain tpk1, active compounds read low 0.969 | locus YJL166W, strain qcr8, active compounds read low 0.98 | locus YJL168C, strain set2, active compounds read low 0.993 | locus YJL187C, strain SWE1 (second series), active compounds read low 0.963 | locus YJL187C, strain SWE1, active compounds read low 0.979 | locus YJR043C, strain POL32, active compounds read low 0.985 | locus YKL009W, strain mrt4, active compounds read low 0.965 | locus YKL068W, active compounds read low 0.975 | locus YKL085W, strain MDH1 (second series), active compounds read low 0.976 | locus YKL085W, strain MDH1, active compounds read low 0.976 | locus YKL160W, strain elf1, active compounds read low 0.999 | locus YKR001C, strain vps1, active compounds read low 1 | locus YKR026C, strain gcn3, active compounds read low 0.961 | locus YKR091W, strain srl3, active compounds read low 0.973 | locus YLL001W, strain dnm1, active compounds read low 1 | locus YLL026W, active compounds read low 0.991 | locus YLL041C, strain sdh2, active compounds read low 0.994 | locus YLR027C, strain aat2, active compounds read low 0.976 | locus YLR039C, strain RIC1, active compounds read low 0.97 | locus YLR058C, strain SHM2, active compounds read low 0.972 | locus YLR102C, strain apc9, active compounds read low 0.991 | locus YLR221C, strain rsa3, active compounds read low 0.966 | locus YLR258W, strain gsy2, active compounds read low 0.983 | locus YLR262C, strain YPT6 (second series), active compounds read low 0.977 | locus YLR262C, strain YPT6, active compounds read low 0.907 | locus YLR268W, strain sec22, active compounds read low 0.989 | locus YLR320W, strain mms22, active compounds read low 0.979 | locus YLR330W, strain CHS5, active compounds read low 0.99 | locus YLR342W, strain FKS1 (second series), active compounds read low 0.987 | locus YLR342W, strain FKS1, active compounds read low 0.967 | locus YLR357W, strain rsc2, active compounds read low 0.947 | locus YLR370C, strain arc18, active compounds read low 0.978 | locus YLR371W, strain rom2, active compounds read low 0.983 | locus YLR384C, strain iki3, active compounds read low 0.975 | locus YLR418C, strain cdc73, active compounds read low 1.01 | locus YML016C, strain PPZ1, active compounds read low 0.993 | locus YML032C, strain rad52, active compounds read low 0.983 | locus YML120C, strain ndi1, active compounds read low 0.971 | locus YML124C, strain tub3, active compounds read low 0.991 | locus YMR058W, strain fet3, active compounds read low 0.977 | locus YMR078C, strain ctf18, active compounds read low 0.982 | locus YMR125W, strain sto1, active compounds read low 0.96 | locus YMR129W, active compounds read low 0.981 | locus YMR205C, strain PFK2, active compounds read low 0.953 | locus YMR223W, strain ubp8, active compounds read low 0.981 | locus YMR231W, strain pep5, active compounds read low 0.982 | locus YMR307W, strain GAS1, active compounds read low 1.16 | locus YNL067W, strain RPL9B, active compounds read low 0.972 | locus YNL071W, strain lat1, active compounds read low 0.984 | locus YNL153C, strain GIM3, active compounds read low 0.954 | locus YNL209W, strain ssb2, active compounds read low 0.982 | locus YNL233W, strain BNI4, active compounds read low 1 | locus YNL248C, strain rpa49, active compounds read low 1 | locus YNL250W, strain rad50, active compounds read low 0.99 | locus YNL271C, strain bni1, active compounds read low 0.987 | locus YNL298W, strain CLA4, active compounds read low 0.992 | locus YNL307C, strain MCK1, active compounds read low 0.995 | locus YNL322C, strain KRE1 (second series), active compounds read low 0.953 | locus YNL322C, strain KRE1, active compounds read low 0.99 | locus YNR049C, strain mso1, active compounds read low 0.972 | locus YNR052C, strain pop2, active compounds read low 0.991 | locus YOL012C, strain htz1 0.858 | locus YOL147C, strain pex11, active compounds read low 0.988 | locus YOR001W, strain rrp6, active compounds read low 1 | locus YOR061W, strain CKA2, active compounds read low 0.966 | locus YOR069W, strain VPS5, active compounds read low 0.997 | locus YOR070C, strain gyp1, active compounds read low 0.985 | locus YOR080W, strain dia2, active compounds read low 0.965 | locus YOR083W, strain WHI5, active compounds read low 0.977 | locus YOR106W, strain vam3, active compounds read low 0.992 | locus YOR136W, strain idh2, active compounds read low 0.99 | locus YOR144C, strain elg1, active compounds read low 0.988 | locus YOR184W, strain ser1, active compounds read low 0.974 | locus YOR265W, strain rbl2, active compounds read low 0.985 | locus YOR270C, strain vph1, active compounds read low 0.977 | locus YOR290C, strain snf2, active compounds read low 0.92 | locus YOR316C, strain cot1, active compounds read low 0.984 | locus YPL051W, strain arl3, active compounds read low 1 | locus YPL055C, strain LGE1, active compounds read low 0.984 | locus YPL078C, strain atp4, active compounds read low 0.982 | locus YPL106C, strain sse1, active compounds read low 0.966 | locus YPL240C, strain hsp82, active compounds read low 1 | locus YPR119W, strain clb2, active compounds read low 0.973 | locus YPR141C, strain kar3, active compounds read low 0.985 | locus YPR163C, strain tif3, active compounds read low 0.997 | locus YPR167C, strain met16, active compounds read low 0.997 | strain wtn01, active compounds read low 0.981
